One experiment has as its system TSSK3. To be noted: concentration: 1 μM, replicates: in singlicate, n = 1.
The next experiment concerns TTK. The following applies: concentration: 1 μM, replicates: in singlicate; n = 1.
A further experiment deals with TXK. The following applies: concentration: 1 μM, replicates: in singlicate, n = 1.
Experiment [1] relates to TYK2(JH1domain-catalytic). The following applies: concentration: 1 μM, replicates: in singlicate, n = 1.
Experiment [2] deals with TYK2(JH2domain-pseudokinase). The following applies: concentration: 1 μM, replicates: in singlicate, n = 1.
The test system of a further experiment is TYRO3. The following applies: concentration: 1 μM, replicates: in singlicate, n = 1.
Another experiment has as its system ULK1. The following applies: concentration: 1 μM, replicates: in singlicate, n = 1.
The subject of another experiment is ULK2. The following applies: concentration: 1 μM, replicates: in singlicate; n = 1.
The test system of another experiment is ULK3. To be noted: concentration: 1 μM, replicates: in singlicate, n = 1.
The subject of the next experiment is T1, VEGFR2.
T1 construct: gene KDR
The following applies: concentration: 1 μM, replicates: in singlicate, n = 1.

Structures are written as SMILES. Several values for one entry are separate records, joined by “and”; a condition that tells them apart may be missing. Equal values may be shown once. Read-outs that look alike come from different tables or passages of the source.
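Note: KINOMEscan kinase panel screen.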

For `CN1c2ccc(CNc3ccc(F)cc3)cc2-c2c(cnn2C)S1(=O)=O`, the “%Inh” value (in the experiment on TSSK3; with TTK; with TXK; in experiment [1]; in experiment [2]; in the experiment with TYRO3) was 0% each time. Moreover, the “%Inh” value in the experiment on ULK1, with ULK2, in the experiment on ULK3 and with VEGFR2 was 0% throughout.

As to `Cc1ccc(NC(=O)c2ccnc(N3CCN(C)CC3)c2)cc1-c1ccc(C(=O)NCC2CC2)cc1` [GW775604], the “%Inh” value in the experiment on TSSK3 is 0%; with TTK it was 0%; in the experiment on TXK, 0%; in [1], 100%; in [2] it was 0%; in the experiment with TYRO3, 0%. The “%Inh” value with ULK1 was found to be 0%; with ULK2 it was 100%; in the experiment with ULK3, 0%; in the experiment on VEGFR2, 0%.

Regarding `Fc1ccc(-c2ncn(CCCN3CCOCC3)c2-c2ccccn2)cc1` [SB-211742], the “%Inh” value with TSSK3 was 0%; in the experiment on TTK it was 0%; with TXK it was 5%; in [1], 0%; in experiment [2], 0%; in the experiment with TYRO3 it was 8%. The “%Inh” value with ULK1, in the experiment with ULK2, in the experiment on ULK3 and in the experiment on VEGFR2 was 0% each time.

For `Cc1cn2c(=O)cc(N3CCOCC3)nc2n1Cc1cccc(Cl)c1Cl` [GSK2334006], the “%Inh” value is 29% in the experiment with TSSK3; 0% in the experiment with TTK; 8% in the experiment on TXK; 19% in experiment [1]; 18% in [2]; 7% with TYRO3. Also, the “%Inh” value in the experiment with ULK1 was 0%; in the experiment on ULK2, 0%; in the experiment with ULK3, 7%; in the experiment on VEGFR2, 8%.

For the compound `CC(C)Oc1ccc2c(-c3ccnc(Nc4ccc(N5CCN(C)CC5)cc4)n3)cnn2n1` [GW696155], the “%Inh” value worked out at 96% with TSSK3; 89% in the experiment with TTK; 13% in the experiment on TXK; 98% in experiment [1]; 99.4% in [2]; 0% in the experiment with TYRO3. The “%Inh” value is on record as 99.9% with ULK1, 99.8% in the experiment with ULK2, 100% in the experiment with ULK3 and 60% in the experiment on VEGFR2.

`NCC(NC(=O)c1cc(-c2cn[nH]c2)c(-c2ccnc3[nH]ccc23)s1)c1ccccc1.O=C(O)C(F)(F)F.O=C(O)C(F)(F)F` (stereo not shown) [GSK1325775]: the “%Inh” value in the experiment on TSSK3 amounted to 23%; in the experiment with TTK, 14%; with TXK it was 10%; in experiment [1] it was 49%; in experiment [2], 31%; in the experiment with TYRO3, 0%. In addition, the “%Inh” value in the experiment with ULK1 was 18%; in the experiment with ULK2, 7%; in the experiment on ULK3, 14%; with VEGFR2, 18%.

In the case of `NS(=O)(=O)CCc1cccc(Nc2nccc(-c3c(-c4cccc(NC(=O)c5c(F)cccc5F)c4)nn4ccccc34)n2)c1` [GSK336735], the “%Inh” value in the experiment on TSSK3 was determined as 23%; in the experiment on TTK, 26%; with TXK, 90.1%; in experiment [1], 98.7%; in experiment [2], 18%; in the experiment on TYRO3, 100%. For the same compound, the “%Inh” value was 0% with ULK1, 0% with ULK2, 3% in the experiment with ULK3 and 90% with VEGFR2.

As to `Cc1cccc(-c2nc(-c3ccc(S(C)(=O)=O)cc3)sc2-c2ccncc2)c1`, the “%Inh” value is recorded as 0% in the experiment on TSSK3; 20% in the experiment on TTK; 0% with TXK; 2% in [1]; 3% in experiment [2]; 0% in the experiment on TYRO3. The “%Inh” value in the experiment on ULK1, with ULK2, in the experiment with ULK3 and in the experiment with VEGFR2 was 0% each time.

For the compound `COc1ccc(COc2cc(-n3cnc4ccccc43)sc2C(N)=O)cc1` [GSK1024304], the “%Inh” value in the experiment on TSSK3 worked out at 17%; in the experiment on TTK it was 6%; in the experiment with TXK, 20%; in experiment [1] it was 4%; in experiment [2], 0%; with TYRO3, 0%. Moreover, the “%Inh” value in the experiment with ULK1 was 15%; with ULK2, 0%; with ULK3, 0%; in the experiment on VEGFR2, 0%.

With `Fc1ccc(-c2ncn(CCCN3CCOCC3)c2-c2cccnc2)cc1` [SB-211743], the “%Inh” value was 0% with TSSK3; 15% in the experiment with TTK; 0% in the experiment on TXK; 0% in [1]; 7% in experiment [2]; 0% in the experiment with TYRO3. Besides, the “%Inh” value in the experiment with ULK1 came to 4%; in the experiment with ULK2 it was 2%; with ULK3, 18%; in the experiment on VEGFR2, 0%.

Take `COc1cc(Nc2nccc(N3CCC(NC(=O)c4cccc(NC(C)=O)c4)C3)n2)cc(OC)c1OC` (stereo not shown) [GSK1379754]: the “%Inh” value in the experiment on TSSK3 is 20%; in the experiment with TTK, 27%; with TXK it was 7%; in experiment [1], 68%; in [2], 19%; with TYRO3, 0%. Further, the “%Inh” value in the experiment on ULK1 came out at 10%; in the experiment with ULK2, 0%; in the experiment with ULK3, 87%; with VEGFR2, 10%.

`CSc1ccc(-c2cc3ncnc(SCC(=O)O)c3s2)cc1`: the “%Inh” value (with TSSK3; in the experiment with TTK; in the experiment on TXK; in experiment [1]; in experiment [2]; in the experiment with TYRO3) was 0% in each case. In addition, the “%Inh” value in the experiment on ULK1 stood at 0%; in the experiment on ULK2 it was 8%; with ULK3, 0%; in the experiment with VEGFR2, 0%.

With `O=C(NCCCN1CCOCC1)c1cccc(Nc2nccc(Nc3ccc(Oc4ccccc4)cc3)n2)c1` [GW663929], the “%Inh” value in the experiment with TSSK3 is on record as 10%; in the experiment with TTK it was 21%; in the experiment on TXK it was 0%; in experiment [1], 30%; in experiment [2], 44%; with TYRO3 it was 5%. Further, the “%Inh” value in the experiment on ULK1 turned out to be 1%; with ULK2, 2%; in the experiment with ULK3 it was 11%; with VEGFR2, 13%.

Turning to `O=c1cc(N2CCOCC2)nc2n(Cc3cccc(C(F)(F)F)c3)ccn12` [GSK2297543], the “%Inh” value in the experiment on TSSK3 is listed as 15%; in the experiment on TTK, 12%; in the experiment with TXK it was 0%; in experiment [1], 0%; in experiment [2], 0%; in the experiment with TYRO3, 0%. For the same compound, the “%Inh” value in the experiment with ULK1 is 0%; with ULK2, 0%; in the experiment on ULK3, 9%; with VEGFR2, 13%.

With `CC(C)(CN)c1nc(-c2ccc(Cl)c(O)c2)c(-c2ccncc2)[nH]1.O=C(O)C(F)(F)F` [SB-477794], the “%Inh” value in the experiment on TSSK3 (1 µM) was 6% and 16%; in the experiment on TTK, 0%; with TXK (1 µM) it was 100% and 96.2%; in experiment [1] (1 µM) it was 59% and 16%; in experiment [2] (1 µM), 73% and 41%; in the experiment on TYRO3 (1 µM) it was 12% and 34%. The “%Inh” value in the experiment with ULK1 (1 µM) is 19% and 0%; with ULK2 it was 0%; in the experiment on ULK3 (1 µM) it was 16% and 2%; in the experiment with VEGFR2 (1 µM) it was 86% and 83%.

On to `COc1cc2c(cc1OCCN1CCN(C)CC1)ncc1c3ccc(C#N)cc3[nH]c21`, for which the “%Inh” value in the experiment on TSSK3 was found to be 9%; in the experiment on TTK, 7%; in the experiment on TXK it was 0%; in experiment [1], 0%; in experiment [2] it was 35%; with TYRO3, 0%. Moreover, the “%Inh” value came to 92.4% with ULK1, 99.9% in the experiment on ULK2, 66% with ULK3 and 23% with VEGFR2.

Values taken from paper PMC5540273 (PLoS ONE, 2017).
